# Laboratory results as given in publication PMC7862700, “An all-to-all approach to the identification of sequence-specific readers for epigenetic DNA modifications on cytosine”.
# Key:
# Test in all cases: DAPPL (digital affinity profiling via proximity ligation, sequencing); 10 mM Tris-HCl pH 7.5, 50 mM NaCl, 1 mM DTT, 4% glycerol, room temperature, 30 min; GST-TFs on glutathione beads, 16-mer random dsDNA library, 0.1% formaldehyde crosslink after washing; high values mean tight binding
# Conditions in all cases: protein: recombinant; tags: N-terminal GST; dsDNA, one strand shown
# ELK1 = biological target: T1, ELK1 (Homo sapiens, UniProt P19419 1-428)
# T1 sequence: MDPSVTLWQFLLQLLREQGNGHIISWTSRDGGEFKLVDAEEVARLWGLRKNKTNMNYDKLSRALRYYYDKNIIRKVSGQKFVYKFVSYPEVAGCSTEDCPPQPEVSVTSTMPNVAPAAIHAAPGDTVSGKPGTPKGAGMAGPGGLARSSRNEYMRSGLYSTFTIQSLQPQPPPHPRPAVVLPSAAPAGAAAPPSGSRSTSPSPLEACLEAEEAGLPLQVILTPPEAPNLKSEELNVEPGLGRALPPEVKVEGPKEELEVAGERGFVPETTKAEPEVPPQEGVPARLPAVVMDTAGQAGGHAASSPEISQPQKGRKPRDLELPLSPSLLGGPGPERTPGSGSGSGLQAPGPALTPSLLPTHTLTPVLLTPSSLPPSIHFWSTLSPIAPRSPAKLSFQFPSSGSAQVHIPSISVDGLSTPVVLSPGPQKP
# Outline: (§1)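 Yeast served to express human transcription factors as GST fusions, which were then captured on glutathione beads and labelled with DNA barcodes. Pooled with a tag-only sample, they were incubated with 200 nmole of a 16-mer random double-stranded DNA library for 30 min at room temperature in Tris/NaCl/DTT/glycerol buffer, washed, crosslinked with 0.1% formaldehyde, ligated by proximity, amplified by PCR and sequenced. Dividing each hexamer's read frequency for a factor by its frequency for the tag-only sample gives the binding signal.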
# GABPA = biological target: T2, GABPA (Homo sapiens, UniProt Q06546 1-454)
# T2 sequence: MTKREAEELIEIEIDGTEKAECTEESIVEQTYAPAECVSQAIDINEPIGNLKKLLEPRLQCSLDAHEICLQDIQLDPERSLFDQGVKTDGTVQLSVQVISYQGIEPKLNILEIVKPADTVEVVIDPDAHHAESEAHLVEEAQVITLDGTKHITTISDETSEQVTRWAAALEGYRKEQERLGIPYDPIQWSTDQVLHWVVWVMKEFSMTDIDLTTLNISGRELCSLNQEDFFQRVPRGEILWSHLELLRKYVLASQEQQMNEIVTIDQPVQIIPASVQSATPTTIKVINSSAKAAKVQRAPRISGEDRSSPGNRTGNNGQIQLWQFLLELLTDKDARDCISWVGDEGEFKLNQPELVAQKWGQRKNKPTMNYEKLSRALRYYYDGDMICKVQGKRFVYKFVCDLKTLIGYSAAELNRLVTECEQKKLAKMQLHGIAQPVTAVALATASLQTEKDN
# Outline: as §1
# ERG = biological target: T3, ERG (Homo sapiens, UniProt P11308 1-479)
# T3 sequence: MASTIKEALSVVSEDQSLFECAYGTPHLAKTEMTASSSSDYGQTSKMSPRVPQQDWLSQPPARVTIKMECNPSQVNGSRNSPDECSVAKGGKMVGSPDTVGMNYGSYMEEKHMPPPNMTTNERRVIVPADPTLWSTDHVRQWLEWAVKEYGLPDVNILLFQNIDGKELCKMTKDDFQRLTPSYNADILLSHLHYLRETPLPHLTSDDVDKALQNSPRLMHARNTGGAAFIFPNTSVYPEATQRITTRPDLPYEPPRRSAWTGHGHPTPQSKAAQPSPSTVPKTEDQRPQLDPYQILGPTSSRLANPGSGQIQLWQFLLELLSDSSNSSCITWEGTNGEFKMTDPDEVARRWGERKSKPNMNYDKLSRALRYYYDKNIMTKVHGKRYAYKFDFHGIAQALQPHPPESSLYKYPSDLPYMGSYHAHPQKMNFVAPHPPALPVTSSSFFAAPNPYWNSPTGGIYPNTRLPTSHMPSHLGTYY
# Outline: as §1
# ELF1 = ELF1 (Homo sapiens, UniProt P32519 1-619)
# Sequence of ELF1 (P32519 whole entry): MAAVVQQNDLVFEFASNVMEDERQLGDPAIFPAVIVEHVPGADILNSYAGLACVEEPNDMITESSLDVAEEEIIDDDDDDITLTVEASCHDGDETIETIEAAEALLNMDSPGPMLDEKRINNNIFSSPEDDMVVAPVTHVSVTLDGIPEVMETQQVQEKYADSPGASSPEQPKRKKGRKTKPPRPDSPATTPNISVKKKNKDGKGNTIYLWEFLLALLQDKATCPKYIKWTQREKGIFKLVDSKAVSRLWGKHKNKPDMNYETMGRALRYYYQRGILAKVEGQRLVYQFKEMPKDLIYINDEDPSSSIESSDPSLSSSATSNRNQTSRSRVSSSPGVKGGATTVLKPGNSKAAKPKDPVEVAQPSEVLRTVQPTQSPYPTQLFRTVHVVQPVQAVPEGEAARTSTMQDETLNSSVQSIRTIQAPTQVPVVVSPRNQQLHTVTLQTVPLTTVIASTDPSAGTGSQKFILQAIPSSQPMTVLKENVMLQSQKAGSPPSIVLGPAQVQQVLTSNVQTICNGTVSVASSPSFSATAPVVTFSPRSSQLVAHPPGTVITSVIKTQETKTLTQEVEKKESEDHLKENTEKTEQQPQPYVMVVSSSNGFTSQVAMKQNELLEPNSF
# Outline: as §1
# EHF = biological target: T4, EHF (Homo sapiens, UniProt Q9NZC4 1-300)
# T4 sequence: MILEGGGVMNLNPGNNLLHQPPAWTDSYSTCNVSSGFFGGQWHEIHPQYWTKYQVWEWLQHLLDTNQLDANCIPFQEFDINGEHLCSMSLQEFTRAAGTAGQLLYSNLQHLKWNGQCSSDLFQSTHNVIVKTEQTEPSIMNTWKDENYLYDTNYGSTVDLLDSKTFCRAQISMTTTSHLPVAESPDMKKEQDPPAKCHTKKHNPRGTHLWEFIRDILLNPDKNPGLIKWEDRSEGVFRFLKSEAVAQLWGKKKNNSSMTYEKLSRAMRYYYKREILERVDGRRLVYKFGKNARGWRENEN
# Outline: as §1
# SPIB = SPIB (Homo sapiens, UniProt Q01892 1-262)
# Sequence of SPIB (Q01892 whole entry): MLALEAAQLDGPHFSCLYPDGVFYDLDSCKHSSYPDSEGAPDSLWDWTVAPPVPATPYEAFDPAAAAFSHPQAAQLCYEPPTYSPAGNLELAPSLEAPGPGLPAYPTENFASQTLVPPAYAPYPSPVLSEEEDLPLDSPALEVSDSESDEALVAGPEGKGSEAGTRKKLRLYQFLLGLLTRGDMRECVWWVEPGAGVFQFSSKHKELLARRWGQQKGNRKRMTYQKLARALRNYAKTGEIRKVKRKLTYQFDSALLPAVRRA
# Outline: as §1
# FEV = biological target: T5, FEV (Homo sapiens, UniProt Q99581 1-238)
# T5 sequence: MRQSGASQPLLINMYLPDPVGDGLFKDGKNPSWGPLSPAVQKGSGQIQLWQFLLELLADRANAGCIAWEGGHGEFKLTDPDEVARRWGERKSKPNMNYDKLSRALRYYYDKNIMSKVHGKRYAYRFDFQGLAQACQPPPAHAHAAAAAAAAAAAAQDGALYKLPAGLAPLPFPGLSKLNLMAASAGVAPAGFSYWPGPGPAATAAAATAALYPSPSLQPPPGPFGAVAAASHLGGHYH
# Outline: as §1
# ETV5 = ETV5 (Homo sapiens, UniProt P41161 1-510)
# Sequence of ETV5 (P41161 whole entry): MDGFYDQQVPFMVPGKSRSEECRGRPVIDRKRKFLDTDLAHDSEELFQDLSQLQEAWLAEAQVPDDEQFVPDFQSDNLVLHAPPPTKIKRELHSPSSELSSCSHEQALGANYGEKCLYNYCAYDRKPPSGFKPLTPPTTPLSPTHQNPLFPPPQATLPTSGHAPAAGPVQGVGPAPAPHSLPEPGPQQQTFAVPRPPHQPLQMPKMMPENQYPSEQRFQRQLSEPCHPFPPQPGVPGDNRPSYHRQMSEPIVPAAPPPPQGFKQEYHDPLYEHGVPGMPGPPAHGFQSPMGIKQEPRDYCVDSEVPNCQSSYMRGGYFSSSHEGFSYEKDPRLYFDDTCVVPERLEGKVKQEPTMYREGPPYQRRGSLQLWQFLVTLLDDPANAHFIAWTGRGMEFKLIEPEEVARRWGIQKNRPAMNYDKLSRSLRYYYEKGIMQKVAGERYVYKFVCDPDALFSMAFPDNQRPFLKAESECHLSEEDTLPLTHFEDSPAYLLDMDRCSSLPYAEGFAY
# Outline: as §1
# ELF4 = ELF4 (Homo sapiens, UniProt Q99607 1-663)
# Sequence of ELF4 (Q99607 whole entry): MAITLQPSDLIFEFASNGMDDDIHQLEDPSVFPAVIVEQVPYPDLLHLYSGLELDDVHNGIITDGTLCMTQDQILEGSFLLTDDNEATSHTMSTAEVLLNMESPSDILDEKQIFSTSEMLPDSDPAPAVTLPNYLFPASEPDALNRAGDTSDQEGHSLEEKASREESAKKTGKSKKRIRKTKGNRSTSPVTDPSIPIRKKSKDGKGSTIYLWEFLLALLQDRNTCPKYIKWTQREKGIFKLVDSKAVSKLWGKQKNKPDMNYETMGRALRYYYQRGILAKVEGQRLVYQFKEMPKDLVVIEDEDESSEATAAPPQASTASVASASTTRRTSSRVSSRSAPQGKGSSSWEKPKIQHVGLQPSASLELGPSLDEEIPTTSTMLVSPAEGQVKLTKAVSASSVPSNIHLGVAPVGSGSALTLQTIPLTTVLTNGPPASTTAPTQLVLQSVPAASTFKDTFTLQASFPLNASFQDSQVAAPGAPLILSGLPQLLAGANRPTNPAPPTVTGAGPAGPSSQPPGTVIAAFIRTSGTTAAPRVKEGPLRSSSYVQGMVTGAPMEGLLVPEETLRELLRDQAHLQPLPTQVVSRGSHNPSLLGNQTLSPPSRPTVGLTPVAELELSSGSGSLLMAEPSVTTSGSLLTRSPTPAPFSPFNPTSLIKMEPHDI
# Outline: as §1
# ELK4 = biological target: T6, ELK4 (Homo sapiens, UniProt P28324-2 1-405)
# T6 sequence: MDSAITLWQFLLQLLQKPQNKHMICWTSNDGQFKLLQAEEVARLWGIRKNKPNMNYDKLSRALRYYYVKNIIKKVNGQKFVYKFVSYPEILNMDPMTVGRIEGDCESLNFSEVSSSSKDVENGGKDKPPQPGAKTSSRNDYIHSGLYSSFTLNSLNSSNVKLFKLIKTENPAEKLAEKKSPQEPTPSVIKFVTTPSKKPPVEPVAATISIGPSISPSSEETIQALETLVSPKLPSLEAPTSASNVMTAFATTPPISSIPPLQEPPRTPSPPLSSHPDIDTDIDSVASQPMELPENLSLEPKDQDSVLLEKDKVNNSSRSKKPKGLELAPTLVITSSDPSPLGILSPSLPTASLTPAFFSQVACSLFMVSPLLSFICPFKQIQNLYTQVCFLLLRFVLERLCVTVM
# Outline: as §1
# ETV2 = biological target: T7, ETV2 (Homo sapiens, UniProt O00321 1-342)
# T7 sequence: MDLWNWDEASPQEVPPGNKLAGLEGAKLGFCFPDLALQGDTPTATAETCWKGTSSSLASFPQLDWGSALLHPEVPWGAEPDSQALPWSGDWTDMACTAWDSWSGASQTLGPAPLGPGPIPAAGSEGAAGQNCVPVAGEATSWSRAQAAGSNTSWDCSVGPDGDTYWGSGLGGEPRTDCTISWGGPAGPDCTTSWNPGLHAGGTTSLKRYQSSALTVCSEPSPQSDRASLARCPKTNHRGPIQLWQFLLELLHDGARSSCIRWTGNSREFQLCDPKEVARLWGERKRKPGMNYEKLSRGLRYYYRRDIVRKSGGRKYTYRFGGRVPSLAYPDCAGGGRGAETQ
# Outline: as §1
# ELF3 = biological target: T8, ELF3 (Homo sapiens, UniProt P78545 1-371)
# T8 sequence: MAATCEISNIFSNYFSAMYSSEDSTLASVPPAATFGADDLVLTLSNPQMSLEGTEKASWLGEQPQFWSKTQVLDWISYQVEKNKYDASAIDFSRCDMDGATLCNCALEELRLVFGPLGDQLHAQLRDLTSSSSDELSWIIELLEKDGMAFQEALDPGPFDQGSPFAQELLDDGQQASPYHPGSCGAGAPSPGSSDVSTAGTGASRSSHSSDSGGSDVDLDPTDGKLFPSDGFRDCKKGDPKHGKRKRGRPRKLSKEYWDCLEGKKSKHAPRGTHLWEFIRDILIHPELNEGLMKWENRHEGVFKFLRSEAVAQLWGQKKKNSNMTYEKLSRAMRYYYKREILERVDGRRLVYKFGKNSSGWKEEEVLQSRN
# Outline: as §1
# ERF = biological target: T9, ERF (Homo sapiens, UniProt P50548 1-548)
# T9 sequence: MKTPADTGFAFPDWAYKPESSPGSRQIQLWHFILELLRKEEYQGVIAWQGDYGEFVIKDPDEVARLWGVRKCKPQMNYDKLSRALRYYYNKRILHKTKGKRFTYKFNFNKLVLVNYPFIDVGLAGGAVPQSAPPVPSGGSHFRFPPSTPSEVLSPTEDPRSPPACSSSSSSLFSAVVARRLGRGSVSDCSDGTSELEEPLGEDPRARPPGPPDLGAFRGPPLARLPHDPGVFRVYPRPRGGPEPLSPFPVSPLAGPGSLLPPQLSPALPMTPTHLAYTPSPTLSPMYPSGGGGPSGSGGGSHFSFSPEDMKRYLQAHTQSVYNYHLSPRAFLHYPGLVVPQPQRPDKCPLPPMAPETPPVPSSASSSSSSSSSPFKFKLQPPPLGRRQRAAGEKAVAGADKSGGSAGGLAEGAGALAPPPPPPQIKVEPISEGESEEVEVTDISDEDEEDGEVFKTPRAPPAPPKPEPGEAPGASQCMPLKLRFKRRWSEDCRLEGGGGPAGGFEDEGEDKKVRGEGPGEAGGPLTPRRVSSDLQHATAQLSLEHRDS
# Outline: as §1
# ETV3L = biological target: T10, ETV3L (Homo sapiens, UniProt Q6ZN32 1-361)
# T10 sequence: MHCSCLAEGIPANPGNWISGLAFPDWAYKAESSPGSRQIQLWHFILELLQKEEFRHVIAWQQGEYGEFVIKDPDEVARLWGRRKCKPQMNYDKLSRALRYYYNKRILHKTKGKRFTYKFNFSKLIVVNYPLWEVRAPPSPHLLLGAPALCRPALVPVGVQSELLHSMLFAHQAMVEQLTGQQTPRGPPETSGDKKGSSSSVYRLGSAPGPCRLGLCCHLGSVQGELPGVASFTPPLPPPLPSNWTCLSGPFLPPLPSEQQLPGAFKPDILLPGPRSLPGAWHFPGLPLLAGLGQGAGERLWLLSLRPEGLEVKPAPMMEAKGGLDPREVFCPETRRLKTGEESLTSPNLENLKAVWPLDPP
# Outline: as §1
# ETS2 = biological target: T11, ETS2 (Homo sapiens, UniProt P15036 1-469)
# T11 sequence: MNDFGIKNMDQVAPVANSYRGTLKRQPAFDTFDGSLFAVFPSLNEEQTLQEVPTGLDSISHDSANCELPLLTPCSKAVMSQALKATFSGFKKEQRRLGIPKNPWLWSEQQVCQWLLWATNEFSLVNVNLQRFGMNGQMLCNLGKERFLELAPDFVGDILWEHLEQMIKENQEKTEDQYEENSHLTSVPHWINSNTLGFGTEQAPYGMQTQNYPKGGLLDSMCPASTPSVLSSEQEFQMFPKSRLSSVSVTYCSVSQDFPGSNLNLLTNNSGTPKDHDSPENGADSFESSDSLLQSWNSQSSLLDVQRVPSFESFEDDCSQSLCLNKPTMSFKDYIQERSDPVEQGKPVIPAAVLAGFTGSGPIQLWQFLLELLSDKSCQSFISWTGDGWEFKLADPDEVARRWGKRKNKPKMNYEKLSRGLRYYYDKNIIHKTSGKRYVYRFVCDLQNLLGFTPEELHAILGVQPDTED
# Outline: as §1
# SPDEF = biological target: T12, SPDEF (Homo sapiens, UniProt O95238 1-335)
# T12 sequence: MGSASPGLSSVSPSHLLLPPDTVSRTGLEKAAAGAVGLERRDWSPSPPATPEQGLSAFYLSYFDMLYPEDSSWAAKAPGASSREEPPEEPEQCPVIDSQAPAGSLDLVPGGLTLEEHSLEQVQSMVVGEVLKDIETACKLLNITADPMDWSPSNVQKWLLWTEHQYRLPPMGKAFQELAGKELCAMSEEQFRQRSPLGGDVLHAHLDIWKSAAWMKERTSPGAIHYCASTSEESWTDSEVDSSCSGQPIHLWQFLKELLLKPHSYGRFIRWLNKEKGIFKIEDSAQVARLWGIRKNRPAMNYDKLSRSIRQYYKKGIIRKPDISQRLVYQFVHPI
# Outline: as §1
# ETV3 = biological target: T13, ETV3 (Homo sapiens, UniProt P41162-2 1-143)
# T13 sequence: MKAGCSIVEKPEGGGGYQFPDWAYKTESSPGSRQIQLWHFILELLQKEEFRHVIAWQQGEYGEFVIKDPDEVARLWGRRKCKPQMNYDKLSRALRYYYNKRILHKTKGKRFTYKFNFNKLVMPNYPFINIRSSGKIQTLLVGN
# Outline: as §1
# ETV6 = ETV6 (Homo sapiens, UniProt P41212 1-452)
# Sequence of ETV6 (P41212 whole entry): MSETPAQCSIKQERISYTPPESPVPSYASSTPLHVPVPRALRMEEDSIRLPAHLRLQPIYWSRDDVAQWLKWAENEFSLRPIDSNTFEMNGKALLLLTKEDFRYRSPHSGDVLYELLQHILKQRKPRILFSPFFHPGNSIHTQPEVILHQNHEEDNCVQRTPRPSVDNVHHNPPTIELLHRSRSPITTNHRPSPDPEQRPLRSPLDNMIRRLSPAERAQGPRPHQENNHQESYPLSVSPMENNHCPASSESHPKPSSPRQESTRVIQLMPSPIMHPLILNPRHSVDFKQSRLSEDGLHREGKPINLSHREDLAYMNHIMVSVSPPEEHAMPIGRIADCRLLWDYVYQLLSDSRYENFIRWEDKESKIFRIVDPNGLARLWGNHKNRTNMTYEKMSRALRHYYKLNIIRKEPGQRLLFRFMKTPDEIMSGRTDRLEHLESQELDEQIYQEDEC
# Outline: as §1
sequence,measurement,setting,value
AGCGCC,binding signal,ELK1,"1.06 fold enrichment (6-mer frequency, TF over GST control)"
same,binding signal,GABPA,"1.07 fold enrichment (6-mer frequency, TF over GST control)"
same,binding signal,ERG,"1.05 fold enrichment (6-mer frequency, TF over GST control)"
same,binding signal,ELF1,"1.13 fold enrichment (6-mer frequency, TF over GST control)"
same,binding signal,EHF,"1.13 fold enrichment (6-mer frequency, TF over GST control)"
same,binding signal,SPIB,"1.1 fold enrichment (6-mer frequency, TF over GST control)"
same,binding signal,FEV,"1.19 fold enrichment (6-mer frequency, TF over GST control)"
same,binding signal,ETV5,"1.04 fold enrichment (6-mer frequency, TF over GST control)"
same,binding signal,ELF4,"1.09 fold enrichment (6-mer frequency, TF over GST control)"
same,binding signal,ELK4,"1.11 fold enrichment (6-mer frequency, TF over GST control)"
same,binding signal,ETV2,"1.09 fold enrichment (6-mer frequency, TF over GST control)"
same,binding signal,ELF3,"1.09 fold enrichment (6-mer frequency, TF over GST control)"
same,binding signal,ERF,"1.05 fold enrichment (6-mer frequency, TF over GST control)"
same,binding signal,ETV3L,"1.07 fold enrichment (6-mer frequency, TF over GST control)"
same,binding signal,ETS2,"1.06 fold enrichment (6-mer frequency, TF over GST control)"
same,binding signal,SPDEF,"1.02 fold enrichment (6-mer frequency, TF over GST control)"
same,binding signal,ETV3,"1.14 fold enrichment (6-mer frequency, TF over GST control)"
same,binding signal,ETV6,"1.16 fold enrichment (6-mer frequency, TF over GST control)"
